Reference: PubChem BioAssay (Tox21)
Values joined by “and” are separate entries in the source; they are usually repeats but may differ in a detail not shown here. Equal values may be shown once. Records with an inconclusive call do not appear. A call without a number means that no potency is given here. Active and inactive are the calls of the source. Unless noted, the call rests on the fitted dose curve; in most records, active means well fitted curve in the direction sought with a large enough effect in the repeat runs; inconclusive means weak or mixed curves; inactive means no such curve, though single readings can be large; an effect the other way counts as inactive or inconclusive.

Experiments:
[1] = qHTS assay to identify small molecule agonists of the RXR signaling pathway - cell viability counter screen (AID 1159529); further: nearly all actives have a fitted effect of over 50% in size; further: potency means the concentration at half of the fitted maximal effect
Outline: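 Luminescence from CellTiter-Glo (30 min, RT) measured viability in the same wells as the beta-lactamase reporter readout. Cells: GeneBLAzer RXR-alpha HEK 293T, 2% charcoal-stripped FBS. Compound exposure 16 hr, 37 C.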

[2] = qHTS assay to identify small molecule antagonists of the retinoid acid receptor (RAR) signaling pathway - cell viability counter screen (AID 1159551); further: nearly all actives have a fitted effect of over 35% in size
Outline: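 C3RL4 RARE-luciferase cells, 1,000/well, incubated overnight, then dosed with compound plus 1 uM retinol (final). After 6 hr at 37 C, viability read by CellTiter-Glo ATP luminescence following 30 min at room temperature.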

[3] = qHTS assay to identify small molecule antagonists of the retinoic acid receptor (RAR) signaling pathway (AID 1159552; further: nearly all actives have a fitted effect of over 50% in size)
Outline: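 Luminescence from a RARE luciferase reporter in C3RL4 cells served as read-out. Cells received compounds together with 1 uM final retinol and incubated 6 hr at 37 C before detection reagent was added for 30 min at room temperature.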

[4] = qHTS assay to identify small molecule agonists of the retinoic acid receptor (RAR) signaling pathway (AID 1159553); further: potency means the concentration at half of the fitted maximal effect
Outline: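 C3RL4 RARE-luciferase cells were seeded at 1,000/well and grown overnight at 37 C, then exposed to compounds for 6 hr at 37 C, 5% CO2. Luciferase reagent was added and luminescence was read after 30 min at room temperature.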

[5] = molecular target: Luciferin 4-monooxygenase (Photinus pyralis) (UniProt P08659); assay: qHTS assay to identify small molecule inhibitors of firefly luciferase (AID 1224835); further: nearly all actives have a fitted effect of over 25% in size; further: potency means the concentration at half of the fitted maximal effect
Outline: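 Inhibition of purified Photinus luciferase is measured by luminescence. Substrate levels (D-luciferin, ATP) sit at their KM values. Each compound is tested in a concentration series.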

[6] = molecular target: Nuclear receptor subfamily 1 group I member 3 (Homo sapiens) (UniProt Q14994); assay: qHTS assay to identify small molecule antagonists of the constitutive androstane receptor (CAR) signaling pathway (AID 1224838); further: nearly all actives have a fitted effect of over 40% in size; further: potency means the concentration at half of the fitted maximal effect
Outline: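 HepG2 cells stably carrying hCAR and a CYP2B6-2.2kb luciferase reporter, seeded 4 hrs before compound (15 concentrations). Stimulated with 50 nM CITCO for 24 hr at 37 C. ONE-Glo luminescence read after 30 min at room temperature.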

[7] = molecular target: Nuclear receptor subfamily 1 group I member 3 (Homo sapiens) (UniProt Q14994); assay: qHTS assay to identify small molecule agonists of the constitutive androstane receptor (CAR) signaling pathway (AID 1224839); further: nearly all actives have a fitted effect of over 15% in size; further: potency means the concentration at half of the fitted maximal effect
Outline: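 Luminescence read-out (ONE-Glo, 30 min, room temperature) from double-stable HepG2-CYP2B6-hCAR cells exposed 24 h to 15-point compound series in presence of 0.75 uM PK11195 final.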

[8] = qHTS assay to identify small molecule antagonists of the estrogen related receptor signaling pathway with the pleiotropic PPARgamma coactivator (PGC) from Tox21 10K library - cell viability counter screen (AID 1224840; active means well fitted cell-killing curve with a large enough effect in the repeat runs, not every such curve was filed as active; further: nearly all actives have a fitted effect of over 40% in size)
Outline: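 PGC/ERR cells (2,000/well) plated 6 h, then compound-treated for 17.5 h at 37 C. Viability measured by CellTiter-Fluor fluorescence after 30 min at 37 C, multiplexed with the pathway assay.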

[9] = molecular target: Thyrotropin receptor (Homo sapiens) (UniProt P16473); assay: qHTS assay to identify small molecule agonists of the thyroid stimulating hormone receptor (TSHR) signaling pathway (AID 1224843; calls by dose curve; further: nearly all actives have a fitted effect of over 45% in size)
Outline: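 Screening of the Tox21 10K collection used HEK293 cells engineered with TSHR at 800 cells per well. After a 30-min room-temperature compound exposure, HTRF cAMP reagents were added and fluorescence recorded 1 h later.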

[10] = qHTS assay to identify small molecule antagonists of the estrogen related receptor signaling pathway with the pleiotropic PPARgamma coactivator (PGC) from Tox21 10K library (AID 1224841; call rule not given here; further: series mostly up to about 92 µM; actives are mostly falling curves and most rising ones were filed inactive; nearly all actives have a fitted effect of over 50% in size)
Outline: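 PGC/ERR cell line, 2,000 cells/well, pre-incubated 6 hours at 37 C, then exposed to compounds for 18 hours at 37 C; luciferase read with One-Glo luminescence after 30 min at room temperature.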

[11] = qHTS assay to identify small molecule agonists of the estrogen related receptor signaling pathway with the pleiotropic PPARgamma coactivator (PGC) from Tox21 10K library (AID 1224842); further: nearly all actives have a fitted effect of over 15% in size; further: potency means the concentration at half of the fitted maximal effect
Outline: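 Luminescence from One-Glo (30 min, room temperature) measured after PGC/ERR cells had 18 h at 37 C with pinned compound (23 nL in DMSO). Cells had been seeded at 2,000 per well and pre-incubated 6 h.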

[12] = qHTS assay to identify small molecule antagonists of the estrogen related receptor (ERR) signaling pathway from Tox21 library - cell viability counter screen (AID 1224834); further: nearly all actives have a fitted effect of over 30% in size; further: potency means the concentration at half of the fitted maximal effect
Outline: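 ERR reporter cells, 2,000 per well, rested 6 h, then exposed to compound in DMSO for 17.5 hours at 37 C. Viability read as fluorescence after 30 min with CellTiter-Fluor.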

[13] = qHTS assay to identify small molecule agonists of the constitutive androstane receptor (CAR) signaling pathway - cell viability counter screen (AID 1224836); further: series mostly up to about 92 µM; nearly all actives have a fitted effect of over 45% in size
Outline: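 Viability read-out: CellTiter-Fluor fluorescence after 23 h compound exposure at 37 C/5% CO2 in double-stable HepG2-CYP2B6-hCAR cells, with PK11195 present at 0.75 uM final; compounds tested in 15-point titration.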

[14] = qHTS assay to identify small molecule antagonists of the constitutive androstane receptor (CAR) signaling pathway - cell viability counter screen (AID 1224837); further: series mostly up to about 92 µM; nearly all actives have a fitted effect of over 45% in size
Outline: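 HepG2 cells stably carrying hCAR and CYP2B6-2.2kb reporter, stimulated with 50 nM CITCO and compounds at 15 concentrations for 23 h at 37 C. Viability measured by CellTiter-Fluor fluorescence.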

[15] = qHTS assay to identify small molecule antagonists of the estrogen related receptor signaling pathway with the pleiotropic PPARgamma coactivator (PGC) cell viability counter screen (AID 1224822; further: potency means the concentration at half of the fitted maximal effect)
Outline: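 PGC/ERR cells rested 6 h, then compound-treated 17.5 h at 37 C. CellTiter-Fluor added for 30 min at 37 C, viability measured by fluorescence intensity.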

Chain of Thyrotropin receptor (Homo sapiens) (P16473 whole entry, looked up): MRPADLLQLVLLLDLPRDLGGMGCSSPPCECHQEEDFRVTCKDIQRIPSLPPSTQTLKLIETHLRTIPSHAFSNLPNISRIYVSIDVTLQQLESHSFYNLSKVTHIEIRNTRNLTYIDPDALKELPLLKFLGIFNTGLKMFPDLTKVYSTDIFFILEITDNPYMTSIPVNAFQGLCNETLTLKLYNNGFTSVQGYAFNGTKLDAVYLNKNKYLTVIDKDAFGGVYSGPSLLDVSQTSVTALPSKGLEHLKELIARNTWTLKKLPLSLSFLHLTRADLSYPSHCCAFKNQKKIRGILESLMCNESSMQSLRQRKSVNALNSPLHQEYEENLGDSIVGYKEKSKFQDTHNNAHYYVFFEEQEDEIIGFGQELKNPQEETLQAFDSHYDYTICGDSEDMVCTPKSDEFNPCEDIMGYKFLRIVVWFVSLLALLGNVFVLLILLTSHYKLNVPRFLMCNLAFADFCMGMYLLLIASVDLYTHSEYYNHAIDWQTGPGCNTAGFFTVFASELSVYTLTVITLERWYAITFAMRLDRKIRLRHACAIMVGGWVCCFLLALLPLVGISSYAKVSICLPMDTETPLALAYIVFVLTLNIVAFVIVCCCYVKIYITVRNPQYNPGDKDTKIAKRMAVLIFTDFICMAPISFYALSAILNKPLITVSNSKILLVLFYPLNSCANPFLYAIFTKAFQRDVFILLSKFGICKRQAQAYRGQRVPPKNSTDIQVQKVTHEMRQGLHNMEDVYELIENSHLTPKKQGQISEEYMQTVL
Chain of Nuclear receptor subfamily 1 group I member 3 (Homo sapiens) (Q14994 whole entry, looked up): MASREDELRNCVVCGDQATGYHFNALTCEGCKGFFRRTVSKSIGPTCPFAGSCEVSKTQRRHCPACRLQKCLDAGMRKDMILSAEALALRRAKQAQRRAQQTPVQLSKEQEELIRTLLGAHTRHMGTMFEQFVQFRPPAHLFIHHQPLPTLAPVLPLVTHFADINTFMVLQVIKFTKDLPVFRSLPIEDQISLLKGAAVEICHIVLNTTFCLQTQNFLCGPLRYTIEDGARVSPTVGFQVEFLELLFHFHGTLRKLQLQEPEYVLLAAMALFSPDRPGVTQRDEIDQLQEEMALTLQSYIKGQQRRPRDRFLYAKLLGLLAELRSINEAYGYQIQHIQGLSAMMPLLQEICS
Chain of Luciferin 4-monooxygenase (Photinus pyralis) (P08659 whole entry, looked up): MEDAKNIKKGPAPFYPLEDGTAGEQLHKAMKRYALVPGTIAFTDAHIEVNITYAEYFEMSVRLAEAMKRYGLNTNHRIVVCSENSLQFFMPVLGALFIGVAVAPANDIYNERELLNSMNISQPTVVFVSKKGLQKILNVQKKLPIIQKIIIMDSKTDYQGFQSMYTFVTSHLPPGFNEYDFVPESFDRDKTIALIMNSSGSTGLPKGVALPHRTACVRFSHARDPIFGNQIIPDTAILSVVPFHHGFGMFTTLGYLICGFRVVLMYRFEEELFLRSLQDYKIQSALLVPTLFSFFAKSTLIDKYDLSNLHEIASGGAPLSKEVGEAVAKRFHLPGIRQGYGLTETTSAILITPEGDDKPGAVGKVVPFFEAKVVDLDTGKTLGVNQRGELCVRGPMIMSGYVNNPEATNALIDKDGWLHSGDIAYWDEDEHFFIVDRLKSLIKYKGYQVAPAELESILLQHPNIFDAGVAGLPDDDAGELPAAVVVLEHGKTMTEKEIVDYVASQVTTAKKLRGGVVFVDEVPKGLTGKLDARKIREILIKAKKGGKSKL

CC(=O)OC1(c2ccccc2)CCN(CCc2ccccc2)CC1
Potency [1]: inactive | Potency [2]: inactive | Potency [3]: inactive | Potency [4]: inactive | Potency [5]: inactive | Potency [6]: 8.84 µM (active) | Potency [7]: inactive | Potency [8]: inactive | Potency [9]: inactive

O=C(O)C1C2CCC(O2)C1C(=O)O (centres undefined)
Potency [1]: inactive | Potency [2]: inactive | Potency [3]: inactive | Potency [4]: inactive | Potency [5]: inactive | Potency [6]: 49.2 µM (active) and 44.5 µM (active) | Potency [7]: inactive | Potency [8]: inactive | Potency [10]: inactive | Potency [11]: 55.1 µM (active) and 19.9 µM (active) | Potency [9]: inactive

BrC(Br)Br
Potency [1]: inactive | Potency [2]: inactive | Potency [3]: inactive | Potency [4]: inactive | Potency [12]: inactive | Potency [5]: inactive | Potency [13]: inactive | Potency [14]: inactive | Potency [6]: inactive | Potency [7]: inactive | Potency [8]: inactive | Potency [10]: inactive | Potency [11]: inactive | Potency [9]: inactive

CC(=O)c1ccc(-c2ccccc2)cc1
Potency [1]: inactive | Potency [2]: inactive | Potency [3]: inactive | Potency [12]: inactive | Potency [5]: 31.7 µM (active) | Potency [13]: inactive | Potency [14]: inactive | Potency [6]: inactive | Potency [7]: 48.6 µM (active) | Potency [8]: inactive | Potency [9]: inactive

N#CNC#N
Potency [1]: inactive | Potency [2]: inactive | Potency [3]: inactive | Potency [4]: inactive | Potency [12]: inactive | Potency [5]: inactive | Potency [13]: inactive | Potency [14]: inactive | Potency [6]: inactive | Potency [7]: inactive | Potency [8]: inactive | Potency [9]: inactive

Cl/C=C\CCl
Potency [1]: inactive | Potency [2]: inactive | Potency [3]: inactive | Potency [12]: inactive | Potency [5]: inactive | Potency [13]: inactive | Potency [14]: inactive | Potency [6]: inactive | Potency [7]: inactive | Potency [8]: inactive | Potency [10]: inactive | Potency [11]: inactive | Potency [9]: inactive

COc1ccc(OC)c(CC(C)N)c1 (centres undefined)
Potency [1]: inactive | Potency [2]: inactive | Potency [3]: inactive | Potency [4]: inactive | Potency [12]: inactive | Potency [5]: inactive | Potency [13]: inactive | Potency [14]: inactive | Potency [7]: inactive | Potency [8]: inactive | Potency [9]: inactive

Cc1c(Cl)c(=O)oc2cc(OP(=O)(OCCCl)OCCCl)ccc12
Potency [1]: inactive | Potency [2]: inactive | Potency [3]: inactive | Potency [4]: inactive | Potency [12]: inactive | Potency [5]: inactive | Potency [13]: inactive | Potency [14]: inactive | Potency [6]: inactive | Potency [7]: inactive | Potency [8]: inactive | Potency [9]: inactive

c1ccc2cc3c(cc2c1)-c1cccc2cccc-3c12
Potency [1]: inactive | Potency [2]: inactive | Potency [3]: inactive | Potency [4]: inactive | Potency [12]: inactive | Potency [5]: inactive | Potency [13]: inactive | Potency [14]: inactive | Potency [6]: inactive | Potency [7]: 0.955 µM (active) | Potency [10]: inactive | Potency [11]: inactive

N#C/C=C/C#N
Potency [1]: inactive | Potency [2]: inactive | Potency [3]: inactive | Potency [4]: inactive | Potency [13]: inactive | Potency [14]: inactive | Potency [7]: 64 µM (active) | Potency [8]: inactive | Potency [9]: inactive

CC(C)OS(C)(=O)=O
Potency [1]: inactive | Potency [2]: inactive | Potency [3]: inactive | Potency [4]: inactive | Potency [12]: inactive | Potency [5]: inactive | Potency [13]: inactive | Potency [14]: inactive | Potency [6]: inactive | Potency [7]: inactive | Potency [8]: inactive | Potency [9]: inactive

CCS(=O)(=O)c1cccnc1S(=O)(=O)NC(=O)Nc1nc(OC)cc(OC)n1
Potency [1]: inactive | Potency [2]: inactive | Potency [3]: inactive | Potency [12]: inactive | Potency [5]: inactive | Potency [13]: inactive | Potency [14]: inactive | Potency [6]: inactive | Potency [7]: 54.5 µM (active) | Potency [8]: inactive | Potency [11]: inactive | Potency [9]: inactive

c1ccc2c(c1)[nH]c1cnccc12
Potency [1]: inactive | Potency [2]: inactive | Potency [3]: inactive | Potency [4]: inactive | Potency [12]: inactive | Potency [5]: inactive | Potency [13]: inactive | Potency [14]: inactive | Potency [7]: inactive | Potency [8]: inactive | Potency [9]: inactive

N#CC(Cl)Cl
Potency [1]: inactive | Potency [2]: inactive | Potency [3]: inactive | Potency [4]: 47.3 µM (active) | Potency [12]: inactive | Potency [5]: inactive | Potency [13]: inactive | Potency [14]: inactive | Potency [8]: inactive | Potency [11]: inactive | Potency [9]: inactive

CC(C)(COCC1CO1)COCC1CO1 (centres undefined)
Potency [1]: inactive | Potency [2]: inactive | Potency [3]: inactive | Potency [12]: inactive | Potency [5]: inactive | Potency [13]: inactive | Potency [14]: inactive | Potency [6]: inactive | Potency [7]: inactive | Potency [8]: inactive | Potency [11]: inactive | Potency [9]: inactive

CC(C)(C)OO
Potency [1]: inactive | Potency [2]: inactive | Potency [3]: inactive | Potency [4]: inactive | Potency [12]: inactive | Potency [5]: inactive | Potency [13]: inactive | Potency [14]: inactive | Potency [6]: inactive | Potency [7]: inactive | Potency [8]: inactive | Potency [9]: inactive

Cn1cc(C2=C(c3cn(C4CCN(Cc5ccccn5)CC4)c4ccccc34)C(=O)NC2=O)c2ccccc21
Potency [1]: inactive | Potency [2]: inactive | Potency [3]: inactive | Potency [4]: inactive | Potency [12]: 11.9 µM (active) | Potency [5]: inactive | Potency [14]: inactive | Potency [8]: inactive | Potency [11]: inactive | Potency [9]: inactive

O=c1[nH]c2ccccc2n1CCCN1CCC(n2c(=O)[nH]c3cc(Cl)ccc32)CC1
Potency [1]: 16.9 µM (active) | Potency [2]: inactive | Potency [3]: inactive | Potency [4]: inactive | Potency [15]: 23.7 µM (active) | Potency [12]: 29.8 µM (active) | Potency [7]: inactive | Potency [9]: inactive

CC(Cl)CN(C)C (centres undefined)
Potency [1]: inactive | Potency [2]: inactive | Potency [3]: inactive | Potency [12]: inactive | Potency [5]: inactive | Potency [13]: inactive | Potency [14]: inactive | Potency [6]: inactive | Potency [7]: inactive | Potency [8]: inactive

COP(=O)(CCC(=O)NCO)OC
Potency [1]: inactive | Potency [2]: inactive | Potency [3]: inactive | Potency [12]: inactive | Potency [5]: inactive | Potency [13]: inactive | Potency [14]: inactive | Potency [7]: inactive | Potency [8]: inactive | Potency [10]: inactive | Potency [11]: inactive | Potency [9]: inactive
